Structures can show the parent of a compound that is named as a salt.
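Also: viability read out with the CCK-8 kit in 96-well plates, screening a set of 303 compounds acting on lipid metabolism targets.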

This test has as its system MDA-MB-231. Nature of the test: relative cell viability, compound alone, vs DMSO (fraction of DMSO control); higher = less growth inhibition. Conditions: 72 h.
Turning to `COc1ccc(/C=C/c2cc(O)cc(O[C@@H]3O[C@H](CO)[C@@H](O)[C@H](O)[C@H]3O)c2)cc1` [Deoxyrhapontin], the relative cell viability amounted to 0.995.

With `C[C@H](CCOc1cccc(CC(=O)O)c1)N(Cc1cccc(C(F)(F)F)c1Cl)CC(c1ccccc1)c1ccccc1`, the relative cell viability came to 0.841. The compound `CC(C)CCC[C@@H](C)[C@H]1CC[C@H]2[C@@H]3CC=C4C[C@@H](O)CC[C@]4(C)[C@H]3CC[C@]12C` [Cholesterol] returned a relative cell viability of 1.01. Compound `Cc1c(C(=O)NN2CCOCC2)nn(-c2ccc(Cl)cc2Cl)c1-c1ccc(I)cc1` returned a relative cell viability of 0.817. In turn, `CN1CCN(C(=O)C2C(C(=O)O)[C@H]3CC[C@@H]2O3)CC1` (stereo partly drawn) had a relative cell viability of 0.616. Turning to `CN(C)C(=N)NC(=N)N` [Metformin], the relative cell viability turned out to be 0.93. With `CC[C@H](C)C(=O)O[C@H]1CCC=C2C=C[C@H](C)[C@H](CC[C@@H]3C[C@@H](O)CC(=O)O3)[C@H]21` [Mevastatin], the relative cell viability was found to be 0.548. `CC[C@H]1[C@@H](O)[C@@H]2[C@H](CC[C@]3(C)[C@@H]([C@H](C)CCC(=O)O)CC[C@@H]23)[C@@]2(C)CC[C@@H](O)C[C@@H]12` [Obeticholic Acid] returned a relative cell viability of 0.856. On to `COc1cc(N2CCN(C)CC2)ccc1Nc1ncc2c(n1)N(C1CCC1)C(=O)N(c1c(C)cccc1C)C2`, for which the relative cell viability turned out to be 0.767. In the case of `CCCCCCCCCCCCC/C=C/[C@@H](O)[C@@H](N)CO`, the relative cell viability worked out at 0.792. Regarding `COC(=O)CN(c1ccc(CN(c2ccc(OCc3ccc(C)cc3)c(C(=O)OC)c2)S(=O)(=O)Cc2ccccc2)cc1)S(C)(=O)=O`, the relative cell viability was determined as 0.921.

In turn, `CCN(CC)CCCC(C)Nc1c2ccc(Cl)cc2nc2ccc(OC)cc12` (stereo not drawn) [Quinacrine dihydrochloride] had a relative cell viability of 0.306. `CC(=O)Nc1nc(C)c(S(=O)(=O)Nc2ccc(C(O)(C(F)(F)F)C(F)(F)F)cc2)s1` displayed a relative cell viability of 1.24. `CC(C)c1c(C(=O)Nc2ccccc2)c(-c2ccccc2)c(-c2ccc(F)cc2)n1CC[C@@H](O)C[C@@H](O)CC(=O)O` [Atorvastatin Calcium] showed a relative cell viability of 0.569. Then `O=C1c2cc(CO)cc(O)c2C(=O)c2c(O[C@@H]3O[C@H](CO)[C@@H](O)[C@H](O)[C@H]3O)cccc21` [Aloe-emodin-8-O-beta-D-glucopyranoside], with 0.783.

On to `CN(CCOc1ccc(CC2SC(=O)NC2=O)cc1)c1ccccn1` (stereo not drawn) [Rosiglitazone maleate], for which the relative cell viability was 0.86. `CN1c2ccccc2C(=O)Nc2cnc(Nc3ccc(N4CCC(O)CC4)cc3)nc21`: the relative cell viability turned out to be 0.55. `CCC(C)(Oc1ccc(C2(c3ccc(OC(C)(CC)C(=O)O)cc3)CCCCC2)cc1)C(=O)O` (stereo not drawn) [Clinofibrate]: the relative cell viability turned out to be 0.846. In the case of `N[C@@H](Cc1c[nH]cn1)C(=O)O` [histidine], the relative cell viability was found to be 1.03. For `Nc1ccc(O)c(C(=O)O)c1` [Mesalamine], the relative cell viability amounted to 0.914.

`CC(C)[C@H](N=C(NS(=O)(=O)c1ccc(Cl)cc1)N1C[C@H](c2ccccc2)C(c2ccc(Cl)cc2)=N1)C(N)=O` yielded a relative cell viability of 0.893. `C[C@@H](Nc1nc(N[C@H](C)C(F)(F)F)nc(-c2cccc(Cl)n2)n1)C(F)(F)F` [Vorasidenib] returned a relative cell viability of 0.914.

`Cc1cc([N+](=O)[O-])ccc1NS(=O)(=O)c1cc(Cl)ccc1Cl`: the relative cell viability is 0.795. On to `O=c1c(O[C@@H]2O[C@H](CO)[C@@H](O)[C@H](O)[C@H]2O)c(-c2ccc(O)cc2)oc2cc(O)cc(O)c12` [Astragalin], for which the relative cell viability turned out to be 0.984. `Cc1cc(N2C[C@@H](C)N[C@@H](C)C2)ncc1-c1ccc(-c2nc3c(ccn3C)c(=O)[nH]2)cc1`: the relative cell viability was 1.05. Turning to `COc1cc(N(C)C)cc(CN(C)CCc2ccc([N+](=O)[O-])cc2)c1O` [CDC25 Phosphatase Inhibitor I], the relative cell viability came to 0.976. The figure for `COc1ccc(-n2c(SCCCN3C(=O)c4cccc5cccc(c45)C3=O)nnc2-c2ccncc2)cc1` is 0.877; for `CC(C)(Oc1ccc(Cl)cc1)C(=O)O` [Clofibric acid] it is 0.825; for `OC[C@H]1O[C@@H](Oc2cc(O)cc(/C=C/c3ccc(O)cc3)c2)[C@H](O)[C@@H](O)[C@@H]1O` [Polydatin] it is 0.871. Then `CCNC1(C(N)=O)CCN(c2ncnc3c2nc(-c2ccccc2Cl)n3-c2ccc(Cl)cc2)CC1` [Otenabant], with 0.915; and `CCc1ccc(N(CC(C)C)S(=O)(=O)c2ccc(OCC3CCOCC3)c(CO)c2)cc1`, with 0.939; and `Nc1cccc(S(=O)(=O)N2CCCN(S(=O)(=O)c3ccc4c(c3)OCCO4)CC2)c1`, with 1.01.

`CC(C)(C)c1ccc(-c2nc3ccccc3[nH]2)cc1` showed a relative cell viability of 0.612.

Source of the values: the supplement of paper PMC9492666.
